# The list is not random: actives were taken first. Their share in the collection is about 5.7%.
# L3MBTL1 block: inhibitors of human L3MBTL1; Potency, µM (series often up to 57.1 µM), for the others: at the highest dose activity, negative = inhibition, hits mostly inhibitors; 230,000 tested, 0.66% active; AID 485360; AlphaScreen L3MBTL1–H3K9me1 peptide binding; note: potency is the fitted concentration of half-maximal effect; % is set by controls: 0 for no effect and ±100 for the full control effect; nearly all actives have a fitted effect of over 60% in size
#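 L3MBTL1 50 nM + b-AHA-H3(1-15)K9me1 75 nM, 30 min RT; compound added, 30 min RT; streptavidin donor/Ni-chelate acceptor beads 10 ug/mL each final, 30 min RT dark; AlphaScreen read.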
# JMJD2A Tudor: inhibitors of human JMJD2A Tudor domain. O75164. AlphaScreen JMJD2A-Tudor / H3K4me3 peptide binding. Potency, µM (doses to about 114 µM), for inactives: top-dose activity change, negative = inhibition, actives largely listed as inhibitors. 390,000 tested, 4.4% active. AID 504339; note: potency is the fitted concentration of half-maximal effect; % is set by controls: 0 for no effect and ±100 for the full control effect; nearly all actives have a fitted effect of over 50% in size
# PI5P4K alpha inh: PI5P4K alpha (human) kinase inhibition | 330,000 tested, 1.2% active | max response, % | P48426 | PI5P4Kalpha enzyme, ADP-Glo luminescence, 60 min; stronger effect = lower value | AID 652105; active = max response of -50% or lower; inconclusive = between -30% and -50%; inactive = -30% or higher; note: value at the top dose of about 77 µM; % is set by controls: 0 for no effect and ±100 for the full control effect
#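 Enzyme plus substrate dispensed, test compounds pinned in, then ATP (5 microM final) added. After 60 min at RT, ADP-Glo reagent 1 for 45 min and reagent 2 for 30 min preceded luminescence imaging.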
# BAZ2B block: inhibitors of human BAZ2B bromodomain; 360,000 tested, 4.4% active; Potency, µM (titrated, usually from 114 µM), for inactives: at the highest dose activity change, negative = inhibition, actives largely listed as inhibitors; AlphaScreen BAZ2B-H3K14Ac peptide displacement; note: potency is the fitted concentration of half-maximal effect; % is set by controls: 0 for no effect and ±100 for the full control effect; nearly all actives have a fitted effect of over 60% in size
#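 Complex of BAZ2B and biotin-H3K14Ac (50 nM apiece) forms over 30 min at RT, then faces library compounds up to 110 uM for another 30 min; AlphaScreen beads added, 20 min dark incubation, luminescence read.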
# HP1b chromo inh: blocks HP1-beta chromodomain binding to methylated histone tails; P83916; AlphaScreen HP1-beta / biotin-H3K9me3 peptide binding; Potency, µM (series often up to 114 µM), for inactives: at the top dose activity change, negative = inhibition, most hits filed as inhibitors; 390,000 tested, 0.56% active; AID 540317; note: potency is the fitted concentration of half-maximal effect; nearly all actives have a fitted effect of over 70% in size
#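 AlphaScreen: HP1-beta (50 nM) preformed 30 min with biotin-H3(1-18)K9me3 peptide (50 nM) in PBS pH 7.4, 0.01% Tween-20. Compound added for 30 min at RT, then streptavidin donor/nickel chelate acceptor beads (10 ug/mL) for 30 min.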
# KDM4E inh: JMJD2E (human) inhibition; Potency, µM (titrated, usually from 57.1 µM), for the others: at the top dose activity change, negative = inhibition, most hits filed as inhibitors; AID 2147; B2RXH2; 230,000 tested, 1.6% active; JMJD2E catalytic domain, FDH-coupled NADH fluorescence (FDH is formaldehyde dehydrogenase); active = well fitted inhibition curve with a large enough effect, not every such curve was filed as active; inconclusive = small, poorly fitted or top-dose-only effect, or another doubt; inactive = no such curve, though single readings can be large or run the other way;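 note: potency is the fitted concentration of half-maximal effect; 0% = wells with enzyme and -100% = buffer wells without enzyme; nearly all actives have a fitted effect of over 50% in size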
# The depositor's hits bear a star; ? = inconclusive; / = no result shown; ! = repeats disagree; [ ] = remark or other dose. Unless noted, calls come from the whole dose curve; as a rule, active = well fitted inhibition curve with a large enough effect; inconclusive = small, poorly fitted or top-dose-only effect; inactive = no such curve, though single readings can be large or run the other way.
SMILES,L3MBTL1 block,JMJD2A Tudor,PI5P4K alpha inh,BAZ2B block,HP1b chromo inh,KDM4E inh
COc1ccccc1Nc1nc(NCC2CCCO2)c2ccccc2n1 (stereo unspecified),-5%,50µM*,?,-27%,21%,0%
COc1ccc2c(c1)-c1c(sn(-c3ccc(OC)c(OC)c3)c1=S)C(C)(C)N2,?,35µM*,5,10µM*,-81%,1%
COc1cc(/C=C(\C#N)c2nc3c(s2)CCCC3)ccc1O,/,/,/,56µM*,/,-29%
Cc1ccc(C(=O)N(C)c2nnc(-c3ccncc3)s2)cc1,6%,79µM*,2,-34%,8%,1%
O=C(NC1CC(=O)N(c2ccc(Cl)cc2)C1)c1cc2ccccc2o1 (stereo unspecified),/,-6%,/,-1%,-5%,/
COc1cc(OC)c(C(=O)NCc2nc(-c3ccccc3)no2)cc1OC,/,-25%,/,-5%,2%,/
O=C1C2=C(Nc3ccccc3SC2c2ccc(C(F)(F)F)cc2)c2ccccc21 (stereo unspecified),/,28µM*,/,/,?,/
CCOC(=O)c1c(-c2cccs2)csc1NC(=O)c1ccco1,-5%,-2%,1,0%,28%,?
Cc1ccc(NC(=O)/C(=C\c2ccco2)NC(=O)c2ccco2)cc1,/,?,0,-1%,47%,/
Cc1cc(C)cc(OCCn2ccnc2)c1,/,-35%,-4,-24%,24%,/
C=CCn1c(-c2ccccc2[N+](=O)[O-])n[nH]c1=S,-6%,-7%,4,?,38%,-2%
CN(CCCCOc1ccc(F)cc1)Cc1ccccc1,-1%,22µM*,3,79µM*,?,/
O=C(CSc1ncnc2nc[nH]c12)c1ccccc1,28%,-33%,-5,?,27%,-4%
COc1ccc(S(=O)(=O)N2CCOCC2)cc1NC(=O)c1cccs1,4%,5%,-5,3%,35%,/
Cc1ccc(CNC(=O)c2ccc(CS(=O)(=O)Cc3ccc(C)cc3)o2)cc1,/,-13%,/,5%,21%,/
Cc1ccc(-c2cc(C(=O)Nc3cccnc3)c3ccccc3n2)o1,-13%,22µM*,/,-33%,?,?
O=C(O)c1cc(N=Nc2c(O)ccc3ccccc23)cc(C(=O)O)c1,-6%,28µM*,?,?,?,-12%
CCc1c(-c2ccccc2)nc2ccccc2c1C(=O)NC(C)c1ccccc1 (stereo unspecified),/,-15%,/,-2%,20%,/
CCn1c(-c2ccc(C(C)(C)C)cc2)n[nH]c1=S,-1%,45µM*,-14,3%,-4%,?
Cc1cc(OCCn2ccnc2)cc(C(C)C)c1,-16%,0.79µM*,-5,28µM*,22µM*,?
Oc1ccc(Nc2nc(-c3ccc(Cl)cc3)cs2)cc1,/,/,/,/,/,-23%
Nc1ccc(N=Nc2ccccc2)c2ccccc12,32µM*,35µM*,20,11µM*,-9%,-5%
c1ccc(-c2cn(-c3ccccc3)c3ncnc(N4CCCCC4)c23)cc1,/,-26%,20,-13%,16%,-22%
Cc1ccc(-c2[nH]nc(N)c2N=Nc2ccccc2C)cc1,?,25µM*,20,?,?,-2%
Cc1nc(N/N=C/c2ccccn2)sc1C,-19%,-35%,-18,?,-16%,13µM*
SMILES,L3MBTL1 block,JMJD2A Tudor,PI5P4K alpha inh,BAZ2B block,HP1b chromo inh,KDM4E inh
COC(=O)CSc1ncnc2scc(-c3ccccc3)c12,/,53%,3,5%,97%,-13%
N#Cc1ccc(CSc2nnc(Cc3cccs3)n2Cc2ccco2)cc1,-24%,?,?,50µM*,-7%,2%
CCOCCCn1c(-c2ccc(Cl)cc2)n[nH]c1=S,/,4µM*,-4,-6%,-21%,-10%
COc1ccc(C2CC(=O)Oc3cc(O)cc(O)c32)cc1 (stereo unspecified),/,-19%,13,-1%,26%,-6%
Cc1ccn(CC(=O)N/N=C/c2cc([N+](=O)[O-])ccc2O)n1,?,22µM*,-1,35µM*,31%,13µM*
CCOc1ccc(CCNC(=O)c2cc3cccc4c3n2CCS4)cc1,/,9%,/,-1%,23%,/
COc1ccc(Cc2nn3c(-c4cc(OC)c(OC)c(OC)c4)nnc3s2)cc1,-12%,79µM*,-20,-7%,?,-7%
Cc1snc(SCC(=O)c2ccc(F)cc2)c1C#N,57%,6%[11.4 µM],3,25%,58%,-9%
CC[n+]1c(/C=C2/C=C(C)CC(C)(C)C2)sc2ccc(OC)cc21,-1%,50µM*,?,56µM*,20µM*,-17%
COc1ccc(C2=NN(C(=O)CN3CCCCC3)C(c3ccc(C)cc3)C2)cc1 (stereo unspecified),-18%,-35%,2,-22%,5%,-28%
O=C(c1cccs1)N1CCN(CCc2ccccc2)CC1,3%,-13%,/,9%,30%,7%
CCN1C(=NCCOC)N[C@@H](c2ccccc2)[C@H](C(=O)OC)[C@H]1C,5%,-17%,-4,50µM*,16%,/
O=C(CCC(=O)OCc1ccc(Br)cc1)Nc1ccccc1,11%,50µM*,-10,8%,16%,12%
COc1ccc(-c2nnc(SCC(=O)NCc3ccco3)o2)cc1,/,-27%,/,-39%,13%,-6%
Cc1cc(=O)n(CC(=O)N2CCN(c3ccccc3F)CC2)c2c1c(C)nn2C,/,-27%,/,-8%,-4%,/
CCC(C)NC(=O)CSc1nc(-c2ccc(F)cc2)cc(C(F)(F)F)n1 (stereo unspecified),/,0%,/,-25%,25%,/
CC(C)(C)c1ccc(-c2nc(SCCOc3ccc(Cl)cc3)n3[nH]c(=O)cc3n2)cc1,/,?,/,50µM*,44%,/
Clc1ccccc1CN1CCN(/N=C/C=C/c2ccco2)CC1,?,45µM*,-3,32µM*,?,?
Cc1cs/c(=N\N=C\c2ccccc2)n1Cc1ccco1,?,35µM*,12,13µM*,?,-9%
COc1ccccc1CNC(=O)CCn1c(=O)c2cccn2c2cccnc21,/,-14%,/,?,30%,/
COC(=O)c1cc(NC(=O)c2sc3ncn(Cc4cccc(F)c4)c(=O)c3c2C)cc(C(=O)OC)c1,/,-4%,/,4%,32%,/
COc1ccccc1C(=O)NS(=O)(=O)c1ccc(C)cc1,4%,-13%,3,/,44%,/
COc1ccccc1NC(=O)c1ccc(NC(=O)COC(=O)C2(C)CC2(Cl)Cl)cc1 (stereo unspecified),-3%,79µM*,-6,-7%,3%,5%
C#CCOCCOCCOCCNc1nc(N2CCN(C(=O)CCCCCCCCCCNC(=O)[C@H](CO)n3cc(CCCSC)nn3)CC2)nc(N2CCN(C(=O)CCCCCCCCCCNC(=O)[C@H](CCCN=C(N)N)n3cc(C[C@@H](C)CC)nn3)CC2)n1,3%,79µM*,-79*,?,-31%,/
COc1ccc(CCNC(=O)CN2CCC(C)CC2)cc1OC,/,?,3,56µM*,?,2%
COc1ccc(NC(C)=O)cc1NS(=O)(=O)c1cn(C)c(=O)n(C)c1=O,2%,-10%,3,79µM*,45%,/
Cc1nn2c(=O)cc(COC(=O)c3ccc(NC(=O)c4ccc(C(C)(C)C)cc4)cc3)nc2s1,/,?,/,-7%,20%,/
